# Results taken from PubChem BioAssay AID1942 (Johns Hopkins Ion Channel Center, 2009).
# Hit rate of the full screen: of about 2,400 compounds, about 580 (24%) were called active. The list is a sample of the results. A number with no mark means an inactive call.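 Rule for the calls: active = activity change at or above the mean plus 3 SD of buffer wells without dofetilide, per plate; inactive = the rest.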
# Target: Potassium voltage-gated channel subfamily KQT member 2 (Rattus norvegicus) (UniProt O88943)
# Sequence (O88943 whole entry, looked up): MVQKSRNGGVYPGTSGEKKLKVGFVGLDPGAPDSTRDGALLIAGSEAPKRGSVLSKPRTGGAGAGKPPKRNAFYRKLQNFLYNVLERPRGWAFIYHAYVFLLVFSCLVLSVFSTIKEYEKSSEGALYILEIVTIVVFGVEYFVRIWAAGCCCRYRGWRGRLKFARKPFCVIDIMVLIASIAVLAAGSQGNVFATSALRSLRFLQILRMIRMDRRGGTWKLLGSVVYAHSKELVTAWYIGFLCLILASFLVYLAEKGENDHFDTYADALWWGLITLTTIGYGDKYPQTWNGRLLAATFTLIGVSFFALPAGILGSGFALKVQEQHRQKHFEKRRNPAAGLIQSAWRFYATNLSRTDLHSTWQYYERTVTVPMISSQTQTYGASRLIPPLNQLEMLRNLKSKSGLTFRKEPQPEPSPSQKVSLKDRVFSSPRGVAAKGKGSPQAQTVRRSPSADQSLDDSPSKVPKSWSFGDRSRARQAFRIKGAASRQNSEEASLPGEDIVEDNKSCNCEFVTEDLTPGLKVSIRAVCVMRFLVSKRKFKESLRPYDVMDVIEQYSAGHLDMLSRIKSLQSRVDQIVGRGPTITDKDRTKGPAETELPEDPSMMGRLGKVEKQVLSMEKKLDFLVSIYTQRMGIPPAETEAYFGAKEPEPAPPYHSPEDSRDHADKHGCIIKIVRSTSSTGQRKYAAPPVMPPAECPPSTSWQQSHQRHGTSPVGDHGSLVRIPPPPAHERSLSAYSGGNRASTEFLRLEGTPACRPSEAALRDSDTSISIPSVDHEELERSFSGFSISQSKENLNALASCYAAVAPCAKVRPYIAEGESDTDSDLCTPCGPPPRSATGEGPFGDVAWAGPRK
# Assay: rat KCNQ2 channel activation by compounds alone, confirmation, counter-screen for hERG block protector project, cell-based, CHO, FluxOR thallium flux (AID 1942);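 note: normalized value minus buffer-control mean plus three SD of buffer wells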
# Details: CHO-KCNQ2 cells, FluxOR thallium flux fluorescence; at 10 µM; hits give high values
row,SMILES,"activity change, less the hit threshold"
1,Cc1c(-c2ccn[nH]2)cc(NC(=O)c2ccc(Cl)cc2)c(=O)n1N,-24.4%
2,COc1ccccc1C(=O)NCc1ccc2c(c1)OCO2,-21.4%
3,O=C(NC(=S)Nc1nc(-c2ccccc2)cs1)c1ccco1,-0.7%
4,CC(C)NC(=S)N/N=C/c1ccc(C(C)(C)C)cc1,-8.8%
5,O=C(NC(=S)Nc1ccccc1Br)c1ccco1,18.2% (active)
6,COc1ccc2nc(-n3c(O)c(C4=c5ccccc5=NC4=O)[nH]c3=S)sc2c1,-16.8%
7,O=C(NC(=S)Nc1nc(-c2cccc([N+](=O)[O-])c2)cs1)c1ccccc1Cl,-10.8%
8,CC(/C=C1\SC(=S)N(c2ccc(C(=O)O)cc2)C1=O)=C\c1ccccc1,-20.4%
9,O=C(NC1CCCCC1)c1ccc(COCC(F)(F)F)o1,-5%
10,COc1ccc(N2CCN(S(=O)(=O)c3ccc(Br)s3)CC2)cc1,-14.9%
11,COc1cc(Br)cc(C=Nc2cccc(C(F)(F)F)c2)c1O,5.7% (active)
12,Cc1ccc(C(=O)NC(=S)N2CCN(c3cc(C)ccc3C)CC2)cc1,-8.7%
13,Cc1ccc(CNS(=O)(=O)c2cc3c4c(c2)CCN4C(=O)CC3)cc1,-11.7%
14,Cc1cc(-c2csc3nc[nH]c(=S)c23)cc(C)c1C,33.7% (active)
15,O=C(NC(=S)Nc1cccc([N+](=O)[O-])c1)c1ccco1,-20.7%
16,Cc1ccc(C(C)C)c(OCc2n[nH]c(=S)o2)c1,10.8% (active)
17,COc1ccc(CCn2c(S)nc3ccccc3c2=O)cc1,-6.5%
18,COc1ccc(NC(=O)CNC(=O)c2cccs2)cc1Cl,-13.7%
19,Cc1cc(Cl)ccc1OC(C)C(=O)NCCc1ccc2c(c1)OCCO2 (centres undefined),-30.8%
20,Cc1cccc(-n2c(=S)[nH]c3sc4c(c3c2=O)CCc2ccccc2-4)c1,-19.9%
21,C=CCSc1nc2sc3c(c2c(=O)n1CC)CCc1ccccc1-3,11.4% (active)
22,O=C(CCc1ccc(S(=O)(=O)N2CCCCC2)cc1)c1nnc(-c2ccccc2)o1,-13.3%
23,Cc1ccc(-c2c(=O)n(O)c3ccccc3[n+]2[O-])cc1,59.1% (active)
24,C/C(=N\NC(=O)c1cc2ccccc2cc1O)c1ccc(C)o1,30.2% (active)
25,CS(=O)(=O)c1sc(C(=O)NC(=S)Nc2ccc(OC(F)(F)F)cc2)c2c1C=CCC2,-11%

row,SMILES,"activity change, less the hit threshold"
1,COc1ccc(C)cc1NC(=O)Nc1ccc(C(=O)N2CCCC2)cc1,-13.8%
2,CCNC(=O)C/C(C)=N/NC(=O)C(=O)Nc1ccc(CC)cc1,4.9% (active)
3,S=c1[nH]c(-c2ccc(Cl)cc2)cs1,119% (active)
4,CCC(C)C(NC(=O)C(C)NC(=O)CNC(=O)CNC(=O)OCc1ccccc1)C(=O)OC (centres undefined),-19.3%
5,CC1(C)CC2(CCO1)C(Nc1ccccc1)=NC(=S)N2CC(N)=O (centres undefined),-15.8%
6,CCCCc1c(O)nc(SCC(=O)O)[nH]c1=O,-17.9%
7,Cc1nn(CCC#N)c2nc(-c3ccccc3)cc(C(F)(F)F)c12,-22.2%
8,CCOC(=O)c1sc(NC(=S)NC(=O)c2ccco2)nc1C,4.8% (active)
9,Cc1ccc(C(=O)CC(=O)COc2ccc(Cl)cc2C)cc1,-1.4%
10,CC1=C(C)CS(=O)N(c2ccc(S(N)(=O)=O)cc2)C1 (centres undefined),-5.8%
11,O=C(NC(=S)NCCC1=CCCCC1)c1ccc(Br)o1,3.5% (active)
12,CC(=O)Nc1ccc(S(=O)(=O)N2CCC(NC(=O)c3ccccc3)CC2)cc1,-20.1%
13,CCOc1ccc(C(=O)Nc2ccccc2C(=O)O)cc1,-4%
14,CN(C)/C=C1/C(=O)N(c2ccc([N+](=O)[O-])cc2)N=C1c1ccccc1,-5.3%
15,Cc1cccc(OCC(=O)NC2CCCc3ccccc32)c1C (centres undefined),-34.2%
16,O=C(CN1C(=O)c2ccccc2S1(=O)=O)NCCSCc1ccccc1Cl,-15.3%
17,Cn1ncc2c(NNC(=O)c3ccc(O)cc3)ncnc21,-24.5%
18,O=C(O)C1CCN1C1CCCCC1 (centres undefined),-22.9%
19,CCOC(=O)c1sc(NC(=S)NC(=O)c2ccc(OC)cc2)nc1C,-10.9%
20,Cc1ccc(C2=NN(C(=O)CCCC(=O)O)C(c3ccc4c(c3)OCO4)C2)cc1 (centres undefined),-16.6%
21,COc1cc(S(=O)(=O)NCC2COCCO2)ccc1-n1cnnn1 (centres undefined),-13.9%
22,NC(=O)Cn1nnc(-c2ccc(CN3CCCCC3)cc2)n1,-14.8%
23,O=C(NC(=S)Nc1ccccc1N1CCCC1)c1ccccc1Br,-29.8%
24,O=C(NNC(=S)NC(=O)c1sc2ccccc2c1Cl)c1ccc(Cl)cc1,11.1% (active)
25,COCCn1cnc2c1c(=O)n(CC#N)c(=O)n2Cc1ccccc1,-22%

row,SMILES,"activity change, less the hit threshold"
1,COc1ccccc1C1C(C(=O)c2ccc(C)o2)=C(O)C(=O)N1c1cc(C)on1 (centres undefined),-9.3%
2,CNC(=O)c1[nH]cnc1C(=O)Nc1ccccn1,-9.6%
3,CC(=O)c1ccc2c3c(cccc13)CC2,-12.7%
4,S=c1[nH]nc(-c2cccs2)n1/N=C/c1c(Cl)cccc1Cl,13.1% (active)
5,CCOC(=O)C1=NN(C(=O)c2cccc(Br)c2)C(O)(C(C)(C)C)C1 (centres undefined),87.6% (active)
6,O=C(CC(=O)c1ccccc1O)c1cccc(F)c1,-11.1%
7,CC(C)(C)OC(=O)N1CCC2(CC1)Oc1ccc(Cl)cc1C(=O)C21CC(c2ccc(Cl)cc2)=NO1 (centres undefined),-20.7%
8,Cc1cc(O)c(/C=N/OCc2ccc(Cl)cc2Cl)c(=O)o1,-19.1%
9,CCOc1cc(N2CCOCC2)c(OCC)cc1NC(=O)Cn1nc(C)c([N+](=O)[O-])c1C,-16.6%
10,CCN(CC)C(=S)NC(=O)c1ccc(Cl)cc1Cl,9% (active)
11,Cc1c(C(=O)NN2CCN(C)CC2)cccc1[N+](=O)[O-],-11.1%
12,O=C(NCc1ccco1)C1CCN(C(=O)Cc2ccccc2)CC1,-17.3%
13,CCC1CCc2c(sc(NC(=O)C3CC=CCC3C(=O)O)c2C#N)C1 (centres undefined),1.4% (active)
14,Cc1occc1C(=O)Nc1cccc([N+](=O)[O-])c1,-10.3%
15,CCOC(=O)N/N=C\c1ccc(-c2cc(Cl)ccc2Cl)o1,-17.6%
16,CC1CCC(N2CCN(C(=O)c3ccccc3F)CC2)CC1 (centres undefined),-9.6%
17,CN1/C(=C/C=C(C#N)C#N)C=Cc2ccccc21,-17.6%
18,S=C(NCc1ccco1)N1CCN(c2nc(-c3ccccc3)cs2)CC1,-24.1%
19,C/C(=N\NC(=O)COc1ccc(C)cc1C(C)C)c1ccc(-n2ccnc2)cc1,-22.3%
20,Nc1nc(Br)c2c(F)cccc2c1-c1ccc(Cl)cc1,-21.1%
21,COc1ccccc1NC(=O)C1CCCN1C(=O)Nc1ccc(F)cc1 (centres undefined),-19.8%
22,O=C(COC(=O)c1cc(S(=O)(=O)NCc2ccccc2)ccc1O)NCc1ccccc1,-13.2%
23,CC(C)c1ccc(NC(=O)C2CC3CCC2C3)cc1 (centres undefined),21.5% (active)
24,N#C/C(=N/Nc1ccc([N+](=O)[O-])cc1)C(=N)N1CCCCC1,-6.1%
25,Cc1cccc(C(=O)NNC(=S)NC(=O)c2ccccc2)c1,-4.5%

row,SMILES,"activity change, less the hit threshold"
1,Cc1[nH]c(=S)sc1Cc1ccc(Cl)c(Cl)c1,-16%
2,COc1ccc(N(CC(=O)N2CCN(Cc3ccccc3)CC2)S(C)(=O)=O)cc1OC,-16.5%
3,O=S(=O)(c1ccc(F)cc1)N1CCN(c2ccc(F)cc2)CC1,-13.8%
4,CCCCOC(=O)c1ccc(NC(=S)NC(=O)c2c(Br)c(C)nn2C)cc1,10.4% (active)
5,CN(Cc1ccccc1)C(=S)NC(=O)c1cccs1,7.6% (active)
6,O=C(NC(=S)Nc1ccccc1)c1cccs1,3.3% (active)
7,CCC(=O)N(CC)c1nc(-c2ccc(OC)cc2)cs1,30.9% (active)
8,CCC(C)Sc1nc2c([nH]c3ccccc32)c(=O)n1C (centres undefined),-19.6%
9,CSc1ccc(/C=N/NC(=O)c2cccs2)cc1,-22.9%
10,C/C(=N\NC(N)=S)c1ccncc1,-10.4%
11,C=CCn1c(O)c(N=NC(=S)Nc2ccc(OC)c(Cl)c2)c2ccccc21,3.8% (active)
12,Cc1ccc2oc3c(c(=O)c2c1)C(c1cccs1)N(CCCN(C)C)C3=O (centres undefined),7.1% (active)
13,COc1cccc([C@@H]2Oc3ccc(OC)cc3C(=O)[C@H]2OC(=O)NCc2ccc3c(c2)OCO3)c1,-12.3%
14,COc1cc(OC)cc(C(=O)NC(=S)N2CCCCCC2)c1,-13.9%
15,COC(=O)c1ccc(C(=O)NC(=S)Nc2nc3c(s2)CCCC3)cc1,16% (active)
16,CCOC(=O)N1CCN(C(=O)c2ccc(C)c(S(=O)(=O)Nc3ccccc3)c2)CC1,4% (active)
17,COc1cccc(/C=N/NC(=O)CSc2ccccc2C)c1O,-2.9%
18,CCN1C(=O)c2cccc3c(S(=O)(=O)NCC4CCCO4)ccc1c23 (centres undefined),-21.6%
19,CCOCCCn1c(=S)[nH]c2cc(C(=O)NCCOC)ccc2c1=O,-10.4%
20,CCOC(=O)c1c(-c2ccccc2)csc1NC(=S)NC,19% (active)
21,O=c1c2ccccc2[nH]c(=S)n1CCc1ccccc1,10.3% (active)
22,CC(C)C(=O)Nc1ccc2c(c1)Cc1cc(NC(=O)C(C)C)ccc1-2,-17.9%
23,Cc1nn(-c2ccc(Cl)cc2)c2sc(C(=O)c3c(N)n(C)c(=O)n(C)c3=O)cc12,-14.1%
24,CSc1ccc(S(=O)(=O)N2CCC(C(=O)Nc3ccccc3C(F)(F)F)CC2)cc1,-14.7%
